Measurements from PubChem BioAssay.
Calls of active or inactive are those of the source.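 The calls were made as follows, unless noted: active = NADPH fluorescence slope more negative than the mean of all samples by about 3 SD, 99.7% confidence; inactive = the rest.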 Where a SMILES comes first, the peptide text is derived from it. [ ]: non-standard residue; d: D form. The star is where a group is joined. ξ: configuration not given here. Cbz = O=C(OCc1ccccc1)*; ξK = NCCCCC(N)C(=O)O

Experiments:
[1] = inhibitors of TNFa-induced NFkB p65 translocation, primary screen, imaging, HUVEC, MLSMR starter and 10KST1 sets (AID 438;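 active = inhibition above 20% together with a positive visual image hit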;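 also: compound added about 3h40 before a 20 min TNFalpha stimulation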;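 as to inhibition: signal is the nuclear over cytoplasmic p65 intensity ratio per well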); conditions: HUVEC TNFa-induced p65 nuclear translocation; cell count: measured here: nuclei count (cytotoxicity indicator), at 2.08 µM; inhibition: at 2 µM, stronger effect = higher value, 0% TNFa-plus-vehicle, 100% no-TNFa wells
[2] = reduction of polyQ htt aggregates in cells – imaging, exon1htt(103Q)mCFP cells, high-content imaging, primary screen (AID 483;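 active = visual image review flags a hit and inhibition of aggregation exceeds 20%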;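 also: compound exposure lasted 3 days before fixation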;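 as to nuclei count: percent of the per-plate median nuclei count of sample wells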); conditions: exon1htt(103Q)mCFP cell line, aggregate imaging, at 2 µM; inhibition of aggregation: stronger effect = higher value; nuclei count: measured here: cell count, toxicity
[3] = endothelial E-selectin expression blockers – imaging, HUVEC, immunofluorescence, MLSMR starter and 10KST1 sets, primary screen (AID 487;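 active = visually confirmed hit in the image check and inhibition above 20%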;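 as to inhibition: signal is fraction of cell area covered by stained E-selectin grains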;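 as to nuclei count: 100% = median nuclei count of all wells on the same plate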); conditions: HUVEC TNFalpha-induced E-selectin immunofluorescence imaging, at 2 µM; inhibition: stronger effect = higher value; nuclei count: measured here: cell number, toxicity
[4] = target: Voltage-gated potassium channel subunit beta-2 (Rattus norvegicus) (UniProt P62483); assay: inhibitors of rat Kvbeta2 reductase activity – biochemical, NADPH fluorescence, primary screen (AID 622;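 active = fluorescence slope higher than the sample average by over 3 SD, cut at about -0.22 in these data, passing the limit was not always enough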;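 also: slope of raw intensity against log time taken from 70 to 1610 s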); conditions: recombinant KvBeta, 4-cyanobenzaldehyde reduction, at 10 µM, stronger effect = higher value
Sequence of Voltage-gated potassium channel subunit beta-2 (Rattus norvegicus) (P62483 whole entry, looked up): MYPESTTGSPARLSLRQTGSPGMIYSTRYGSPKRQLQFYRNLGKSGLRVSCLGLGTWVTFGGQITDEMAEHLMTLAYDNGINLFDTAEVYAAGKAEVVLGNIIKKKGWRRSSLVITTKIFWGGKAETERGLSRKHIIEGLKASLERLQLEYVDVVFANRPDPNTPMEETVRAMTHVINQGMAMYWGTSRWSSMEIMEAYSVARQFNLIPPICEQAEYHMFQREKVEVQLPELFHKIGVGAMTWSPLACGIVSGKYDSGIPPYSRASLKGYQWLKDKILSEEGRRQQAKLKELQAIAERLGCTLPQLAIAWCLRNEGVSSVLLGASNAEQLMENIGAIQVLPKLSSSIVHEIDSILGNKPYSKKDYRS

[5] = target: Voltage-gated potassium channel subunit beta-2 (Rattus norvegicus) (UniProt P62483); assay: enhancers of rat Kvbeta2 NADPH turnover – biochemical, NADPH fluorescence, primary screen (AID 623); conditions: Recombinant KvBeta, NADPH fluorescence decrease slope, 10 min; at 10 µM; stronger effect = lower value;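 also: fluorescence intensity change per second fitted from 20 to 320 s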
[6] = target: Alpha-2C adrenergic receptor (Homo sapiens) (UniProt P18825); assay: compounds altering alpha2C-coupled GIRK flux – cell-based, HEK293 alpha2C/GIRK1/2, thallium flux, primary screen (AID 624;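 active = fluorescence slope after compound addition differing from the mean of all screened samples at 99.7% confidence, in either direction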;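 also: slope of fluorescence ratio to pre-addition baseline per second over 15 to 24 s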); conditions: thallium flux BTC fluorescence, at 10 µM, actives lie on both sides
Sequence of Alpha-2C adrenergic receptor (Homo sapiens) (P18825 whole entry, looked up): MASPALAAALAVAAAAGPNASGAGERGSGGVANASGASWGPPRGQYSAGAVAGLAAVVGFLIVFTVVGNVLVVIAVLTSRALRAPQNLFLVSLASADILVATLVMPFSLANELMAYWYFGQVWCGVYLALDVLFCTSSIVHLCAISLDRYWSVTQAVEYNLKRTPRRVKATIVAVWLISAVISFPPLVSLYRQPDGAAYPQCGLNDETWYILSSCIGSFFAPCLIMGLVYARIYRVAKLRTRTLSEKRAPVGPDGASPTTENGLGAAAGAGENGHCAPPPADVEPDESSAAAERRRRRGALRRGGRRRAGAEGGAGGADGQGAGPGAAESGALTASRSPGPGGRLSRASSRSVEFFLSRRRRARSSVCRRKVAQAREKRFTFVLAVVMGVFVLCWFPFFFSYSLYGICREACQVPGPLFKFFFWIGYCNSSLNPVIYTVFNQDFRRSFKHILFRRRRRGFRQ

[7] = blockers of RIG-like receptor reporter activation – cell-based, Sendai virus stimulus, luciferase, 10K MLSCN set, TLR/RLR signaling modifier project, primary screen (AID 602276;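 active = inhibition at or above 50% at 10 µM; inactive = inhibition below 50%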;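 also: firefly luciferase from ISG56 promoter only with Renilla not read in this screen; 0% = Sendai virus plus DMSO and 100% = medium plus DMSO without virus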); conditions: HEK293 RL24 IRF3 luciferase reporter, at 10 µM, stronger effect = higher value
[8] = TLR3 IRF3 reporter activation blockers – cell-based, poly I:C stimulus, luciferase, 10K MLSCN set, primary screen (AID 602277;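 active = inhibition of the reporter signal at or above 50%; inactive = inhibition below 50%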); conditions: HEK293-TLR3 RL24 IRF3 luciferase reporter, at 10 µM, stronger effect = higher value

SMILES | cell count [1] | inhibition [1] | inhibition of aggregation [2] | nuclei count [2] | inhibition [3] | nuclei count [3] | fluorescence slope [4] | NADPH fluorescence slope [5] | slope [6] | inhibition [7] | inhibition [8]
Cc1cc(NC(=O)c2cc3ccccc3o2)cc(C)c1OCC(=O)N1CCOCC1 | 388 | 7.3% (inactive) | -7% (inactive) | 121% | -11.8% (inactive) | 115% | -0.526 (inactive) | -4.4e-05 (inactive) | 0.00621 (inactive) | -1.27% (inactive) | -52% (inactive)
Cc1ccc(OCc2nnc(SCC(=O)N3CCOCC3)n2C)cc1 | 594 | -12.9% (inactive) | 6.8% (inactive) | 104% | -58.9% (inactive) | 116% | -0.372 (inactive) | -1.9e-05 (inactive) | 0.00543 (inactive) | -1.5% (inactive) | 6.14% (inactive)
Cc1ccccc1-c1nc(CN2CCC(C(=O)NC3CCN(Cc4ccccc4)CC3)CC2)c(C)o1 | 612 | 3.7% (inactive) | -89.7% (inactive) | 107% | 13% (inactive) | 108% | -0.561 (inactive) | -3e-05 (inactive) | 0.0054 (inactive) | -19.2% (inactive) | 78% (active)
Cc1noc(C)c1S(=O)(=O)N1CCN(Cc2ccc3c(c2)OCO3)CC1 | 730 | 2.5% (inactive) | 0.3% (inactive) | 106% | -16.7% (inactive) | 117% | -0.542 (inactive) | -2e-05 (inactive) | 0.00533 (inactive) | 4.24% (inactive) | 18.3% (inactive)
COC(=O)C(CCCCNC(=O)OCc1ccccc1)NC(=O)CN (stereo not given) (H-Gly-[ξK](Cbz)-OMe) | 529 | -6.5% (inactive) | 11.4% (inactive) | 104% | -14% (inactive) | 71.3% | -0.623 (inactive) | -2.9e-05 (inactive) | 0.00756 (inactive) | 4.8% (inactive) | 6.56% (inactive)
Cc1ccc2[nH]cc(C(=O)CN3CCC4(CC3)OCCO4)c2c1 | 355 | 2% (inactive) | 14.9% (inactive) | 88% | -18.9% (inactive) | 122% | -0.619 (inactive) | -9.1e-06 (inactive) | 0.00468 (inactive) | 4.24% (inactive) | 7.68% (inactive)
CN(CC(=O)NCCC1=CCCCC1)S(=O)(=O)c1ccc2c(c1)CCC(=O)N2 | 603 | 16.1% (inactive) | 19% (inactive) | 111% | -110% (inactive) | 141% | -0.505 (inactive) | 1.1e-05 (inactive) | 0.00584 (inactive) | -4.9% (inactive) | 16.8% (inactive)
CC(C)CCNc1cc(=O)n(C)c(=O)n1C | 686 | -3.9% (inactive) | -15.5% (inactive) | 108% | 28.9% (inactive) | 88% | -0.459 (inactive) | 5e-05 (inactive) | 0.00778 (inactive) | 0.49% (inactive) | 8.23% (inactive)
Cc1nc2c(-c3ccccc3)c(C)nn2c(C)c1CCC(=O)O | 586 | 6.1% (inactive) | 8.1% (inactive) | 73% | -61.1% (inactive) | 103% | -0.492 (inactive) | -2.4e-05 (inactive) | 0.00603 (inactive) | 13.6% (inactive) | 20% (inactive)
COC(=O)CSc1ncccc1-c1nc2ccccc2[nH]1 | 473 | -4.5% (inactive) | -2% (inactive) | 111% | -48.5% (inactive) | 99.2% | -0.512 (inactive) | 3.1e-05 (inactive) | 0.00493 (inactive) | -16.6% (inactive) | -32.8% (inactive)
